# Hit rate of the full screen: of about 200,000 compounds, about 18,000 (9%) were called active. The sample holds actives, similar compounds and a random draw of the others, so the mix is not that of the screen. A number with no mark means an inactive call. Cut-off read from the data, not from the text of the source: active = inhibition above about 50%; inactive = the rest.
# Experiment: antileishmanial activity against promastigotes – primary screen (AID 1063);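 note: promastigotes grown with compound for 44 hours at 28 °C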
# Details: Leishmania major promastigotes, resazurin fluorescence viability; at 10 µM; stronger effect = higher value
row,Compound,inhibition
1,O=C(Nn1c(-c2ccccc2)nc2ccccc2c1=O)c1ccc([N+](=O)[O-])cc1,-4.12%
2,Cc1cc(NC(=O)CSCc2ccccc2C)no1,-8.79%
3,COc1cccc2cc(/C(C)=N/NC(=O)c3ccco3)oc12,31%
4,O=C(CSCC(=O)Nc1cccc([N+](=O)[O-])c1)Nc1ccccc1,4.18%
5,CCOC(=O)C1CCN(S(=O)(=O)c2cc(F)ccc2OC)CC1,6.21%
6,Cc1cc(C)c2nc(-c3cccnc3)cc(C(=O)Nc3ccc(S(=O)(=O)Nc4onc(C)c4C)cc3)c2c1,-3.47%
7,C/C(=N\N=C(N)N)c1ccc(Cl)cc1,98.8% (active)
8,CN1CCNC(=O)C1CC(=O)NCCC1=CCCCC1 (stereo unspecified),4.58%
9,CCOC(=O)N1CCN(C(=O)Cn2cnc3ccccc3c2=O)CC1,-4.19%
10,Cc1ccc(N(Cc2ccc(C(=O)Nc3ccccc3C(=O)NCc3ccco3)cc2)S(C)(=O)=O)cc1C,61.3% (active)
11,O=C(Cn1cnc([N+](=O)[O-])n1)NCCc1ccccc1,21.8%
12,O=C(CN(c1cccc(Cl)c1)S(=O)(=O)c1ccccc1)NN=C1CCCC1,12.4%
13,CC(C)C(=O)Nc1ccc(C(=O)NNC(=O)c2cccs2)cc1,66.2% (active)
14,O=C(O/N=C(/c1ccccc1)c1ccncc1)c1ccccc1[N+](=O)[O-],-5.52%
15,CN(CC(=O)N1CCN(c2ccccc2)CC1)S(=O)(=O)c1cccs1,-7.19%
16,N#Cc1cc([N+](=O)[O-])ccc1Oc1cccc(/C=N/NC(=O)c2ccc(Cl)cc2)c1,15.7%
17,COc1ccc(N/N=C2/CCCCC2=O)cc1,67.6% (active)
18,CCC(=O)/C=C1\Sc2ccccc2N1CC,3.43%
19,CCOc1ccccc1N1CCN(C(=O)COc2ccc3c(C)cc(=O)oc3c2)CC1,43.7%
20,Cc1onc(C(=O)NN)c1C(=O)N1CCN(C(c2ccccc2)c2ccccc2)CC1,-5.09%
21,OC(COc1ccc2c(c1)CCC2)CN1CCN(c2cccc(Cl)c2)CC1 (stereo unspecified),98.7% (active)
22,O=C(CSCc1ccc(Br)cc1)Nc1ccc(S(=O)(=O)N2CCCCCC2)cc1,6.78%
23,COCC(C)NC(=O)c1ccc(Cl)c(Cl)c1 (stereo unspecified),-3.5%
24,COC(=O)[C@H](Cc1ccccc1)NC(=O)N1CC(C)OC(C)C1 (stereo partly specified),15.6%

row,Compound,inhibition
1,Fc1ccc2nc(N3CCCCC3)sc2c1,2.6%
2,Cc1ccc2nc(-c3ccncc3)cc(C(=O)Nc3ccc4c(c3)OCCO4)c2c1,5.91%
3,CCOC(=O)C1=C(C)NC(=O)NC1c1ccccc1 (stereo unspecified),-1.3%
4,Cc1ccc(C(=O)NCCNC(=O)c2ccccc2)cc1,30.8%
5,CCOC(=O)CSc1nc2c(c(=O)n(C)c(=O)n2C)n1Cc1ccccc1F,-9.26%
6,O=C(c1ccc(Cl)c(Cl)c1)N1CCCC1,-4.87%
7,ClC1(Cl)CC1CSc1ncn[nH]1 (stereo unspecified),3.37%
8,O=C(Cc1ccc(S(=O)(=O)N2CCCC2)s1)NC1CCCCCC1,93.5% (active)
9,Cn1cnc([N+](=O)[O-])c1Nc1ccccc1O,-4.52%
10,O=C(Nc1ccc2ccccc2c1)/C(=C/c1cccc(Br)c1)NC(=O)c1ccco1,76.3% (active)
11,COc1cc(NC(=O)c2cccs2)ccc1NC(=O)c1ccccc1Cl,0.19%
12,O=C(CN1C(=O)C2C3C=CC(C3)C2C1=O)Nc1nc(-c2ccccn2)cs1 (stereo unspecified),97.2% (active)
13,CCc1ccc(Oc2nc([N+](=O)[O-])nn2C)cc1,12.5%
14,CCn1c(O)c(N=NC(=O)c2cccc(S(=O)(=O)N3CCCCC3)c2)c2ccccc21,3.18%
15,Fc1ccc(COc2cccc(-c3n[nH]c(=S)o3)c2)cc1,-2.62%
16,O=C(NNC1=C(C(=O)C(F)(F)F)CCC1)c1ccncc1,-0.87%
17,Cc1nc(-c2ccc(Cl)cc2)sc1C(=O)CBr,-12.4%
18,COC(=O)C1C(=O)NCC1c1ccc(C)cc1 (stereo unspecified),6.72%
19,O=C(CSc1ncnc2c1nnn2Cc1ccc(F)cc1)NC1CCCC1,-6.62%
20,CN(C)CCOc1ccc(Cl)cc1C(C)(C)C,6.15%
21,Cc1ccc(N=Cc2c(O)cc(C)oc2=O)c(C)c1,-1.99%
22,C=CCN(C(=O)c1cc(C)cc(C)c1)C1(C(=O)Nc2ccccc2)CCN(C(C)C)CC1,6.23%
23,CCCCN1C(=S)NC[C@@H]1C(C)CC (stereo partly specified),-1.31%
24,Clc1ccccc1-c1cc(COc2ccc3ccccc3c2)no1,-8.15%

row,Compound,inhibition
1,CCN(CC)CCOc1ccc2c(c1)C(=NNC(=O)c1ccccn1)c1cc(OCCN(CC)CC)ccc1-2,101% (active)
2,CC1=C(C(=O)Nc2cc(C)ccn2)C(c2cnn(C)c2)C2=C(CC(c3ccccc3)CC2=O)N1 (stereo unspecified),1%
3,Cc1noc(/C=C/c2ccco2)c1S(=O)(=O)N1CCC(C(=O)N2CCc3ccccc32)CC1,66.6% (active)
4,CC1=CC=CC2=N/C(=N\S(=O)(=O)c3ccc(F)cc3F)c3ccccc3CN12,2.41%
5,CCN(CC)S(=O)(=O)c1ccc(OC(C)C)c(N)c1,-4.13%
6,N#Cc1ccc(N2Cc3ccccc3/C2=N/C(=O)Nc2ccc(Cl)cc2)cc1,71.6% (active)
7,COc1ccc2c(c1)cc1n2CCN=C1NN,84.1% (active)
8,CCOC(=O)C1=NOC(Cn2cc(C(C)=O)c(=O)[nH]c2=O)C1 (stereo unspecified),1.88%
9,Oc1c(CN2CCN(c3ccc(F)cc3)CC2)cc(Cl)c2cccnc12,100% (active)
10,CCOC(=O)C1=C(C)NC(SC)=NC1c1ccccc1 (stereo unspecified),8.85%
11,Cc1cc(N/N=C/c2ccccc2F)c2ccccc2n1,12.3%
12,O=C(Nc1cccc(NC(=O)N2CCN(c3ccccc3)CC2)c1)N1CCN(c2ccccc2)CC1,35.8%
13,Cc1onc(-c2ccccc2)c1C(=O)N1CCOCC1,0.76%
14,CSc1ccc(C(=O)C2CCCN(C(=O)c3ccc(C)nc3)C2)cc1 (stereo unspecified),-4.42%
15,Cc1ccc(NC(=O)Nc2nnc(-c3ccncc3)s2)cc1,12.8%
16,CN1CCN(CC(=O)Nc2sc3c(c2C#N)CCC(C(C)(C)C)C3)CC1 (stereo unspecified),100% (active)
17,O=C(CCS(=O)(=O)Cc1ccccc1)Nc1ccc2c(c1)OCCO2,-2.36%
18,Cc1onc(-c2ccccc2Cl)c1C(=O)OCC(=O)c1ccccc1,88% (active)
19,Cc1nn(CC(=O)NCc2ccccn2)c(C)c1[N+](=O)[O-],-2.73%
20,COc1ccc(C(=O)COC(=O)c2nn(C)c(=O)c3ccccc23)c(OC)c1,-4.39%
21,CCN(CC)C(=O)Cn1cc(S(=O)(=O)CC(=O)NCc2ccc3c(c2)OCO3)c2ccccc21,-2.2%
22,COc1ccccc1C1=Nc2cccc3cccc(c23)N1,69.7% (active)
23,Nc1ccc(Cl)c(S(=O)(=O)Nc2ccccc2Cl)c1,1.56%
24,COCCC(=O)Nc1ccc2c(c1)CN(C(=O)CCOC)CC2,-5.46%

row,Compound,inhibition
1,COC(=O)C1=C(C)N(C)C(=O)NC1c1ccc([N+](=O)[O-])o1 (stereo unspecified),15.2%
2,COc1ccccc1C(c1nnnn1C(C)(C)C)N1CCN(Cc2ccccc2)CC1 (stereo unspecified),17.2%
3,c1ccc(-c2cc(-c3nnc4sc(-c5ccccn5)nn34)[nH]n2)cc1,84.6% (active)
4,CCOc1ccc(C(C)=O)cc1CSc1nnc(-c2ccncc2)n1CCOC,2.51%
5,COc1cccc(CC2(CO)CCCN(Cc3nc(-c4cccs4)oc3C)C2)c1 (stereo unspecified),2.57%
6,C/C(=N\NC(=O)COc1c(C)cccc1C)c1cccs1,2.87%
7,CCOc1ccc(CN2CCN(Cc3ccc(C)o3)CC2CCO)cc1 (stereo unspecified),-0.08%
8,Cc1ccsc1C(=O)OCC(=O)c1cc(C)n(CC2CCCO2)c1C (stereo unspecified),-1.1%
9,O=C(/C=C/c1ccccc1[N+](=O)[O-])OC1CCCCC1=O (stereo unspecified),-5.55%
10,Cc1nc([N+](=O)[O-])cn1CC(=O)Nc1ccc2c(c1)OCO2,-4.99%
11,CC(NC(=O)COC(=O)c1ccc(Cl)cc1O)c1ccc(F)cc1 (stereo unspecified),-6.63%
12,O=C(Nc1ccc2c(c1)CCC2)c1cccc(S(=O)(=O)N2CCN(c3ccc(F)cc3)CC2)c1,24.5%
13,COc1ccc(C)cc1NC(=O)C(OC(=O)c1cccc(S(=O)(=O)N(C)c2ccccc2)c1)c1ccccc1 (stereo unspecified),97.6% (active)
14,CCOC(=O)c1ccc(NC(=S)Nc2cc(C)cc(C)n2)cc1,5.79%
15,Cc1nc2sc3c(c2c(=O)n1NC(=O)CCl)CCCC3,-0.99%
16,CC(C)C(=O)NC(=S)Nc1ccccc1F,-3.27%
17,COc1cc(CNC2CCCCC2)c(Br)cc1OC1CCCC1,60.8% (active)
18,CCc1ccc(CN(C)C(=O)CCc2nnc(-c3ccc(-c4ccccc4)cc3)o2)nc1,25.8%
19,Cc1c(Cl)c([N+](=O)[O-])nn1CCCC(=O)Nc1cc(Cl)ccc1Cl,0.47%
20,Cc1ccc(-c2nnc(SCC(=O)N/N=C/c3cccs3)n2-c2ccc(C)cc2)cc1,32%
21,COCCSc1nnc(NC(=O)c2cc(OC)c(OC)cc2[N+](=O)[O-])s1,-4.07%
22,COC(=O)c1ccc(COC(=O)c2cnccn2)cc1,-1.35%
23,Cc1ccc(N=Nc2c(C)[nH]n(-c3ccccc3)c2=O)cc1,-5.3%
24,CN1CCN(S(=O)(=O)c2cccc(C(=O)N3CCc4ccccc43)c2)CC1,7%

# Reference: PubChem BioAssay AID1063 (University of Pittsburgh Molecular Library Screening Center, 2008)
